High-throughput results from PubChem.
HTR5A ag ctr: counter-screen for OPRM1-OPRD1 agonists: human HTR5A agonism; HTR5A agonist assay, luminescence, cell-based; 0.61% of 340,000 active; activation, % at 9.3 µM; P47898; in the data active = activation mostly above about 9.5%, no sharp cut-off; inactive = mostly below about 7.6%;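 also: 0% = cells with vehicle only and 100% = reference agonist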
MOR-DOR inv ag: mu-delta opioid heterodimer inverse agonism; P35372+P41143; cell-based MOR-DOR heterodimer luminescence; inhibition, % at 9.3 µM; 0.21% of 340,000 active; in the data active = inhibition above about 22%, passing the limit was not always enough;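 also: 0% = cells with DMSO and 100% = wells without cells with DMSO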
Target sequence (P35372 whole entry, looked up): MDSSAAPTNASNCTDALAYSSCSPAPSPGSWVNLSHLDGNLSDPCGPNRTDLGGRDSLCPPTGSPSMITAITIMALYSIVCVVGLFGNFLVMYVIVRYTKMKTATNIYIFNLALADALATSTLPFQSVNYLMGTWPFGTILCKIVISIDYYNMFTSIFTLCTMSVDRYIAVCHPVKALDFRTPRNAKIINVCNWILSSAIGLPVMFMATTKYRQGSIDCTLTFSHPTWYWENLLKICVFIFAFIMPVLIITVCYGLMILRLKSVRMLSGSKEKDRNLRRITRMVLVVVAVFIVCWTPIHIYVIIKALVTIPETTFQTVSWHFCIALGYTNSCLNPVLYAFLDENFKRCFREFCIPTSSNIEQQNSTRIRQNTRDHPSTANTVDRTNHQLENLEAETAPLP
Target sequence (P41143 whole entry, looked up): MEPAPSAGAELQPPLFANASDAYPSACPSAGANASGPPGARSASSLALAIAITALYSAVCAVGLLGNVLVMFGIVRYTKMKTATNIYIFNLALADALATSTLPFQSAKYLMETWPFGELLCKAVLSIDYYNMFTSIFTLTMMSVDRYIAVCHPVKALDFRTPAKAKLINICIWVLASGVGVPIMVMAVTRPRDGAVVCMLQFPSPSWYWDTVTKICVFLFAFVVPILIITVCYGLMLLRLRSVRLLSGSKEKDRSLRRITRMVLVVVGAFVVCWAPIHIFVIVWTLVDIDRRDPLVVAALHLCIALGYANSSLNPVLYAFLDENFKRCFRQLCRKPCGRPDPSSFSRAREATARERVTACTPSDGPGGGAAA
HTR5A inv ctr: inverse agonist of human HTR5A in OPRM1-OPRD1 counter-screen; P47898; HTR5A cell line, luminescence, inverse agonism; inhibition, % at 9.3 µM; 0.083% of 340,000 active; AID 504634; in the data active = inhibition mostly above about 23%, no sharp cut-off; inactive = mostly below about 18%;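 also: 0% = cells with DMSO and 100% = no-cell wells with DMSO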
MOR-DOR ag-1: OPRM1-OPRD1 heterodimerization agonism; cells, luminescence; activation, % at 9.3 µM; 0.3% of 340,000 active;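 also: 0% = vehicle-treated cells and 100% = reference agonist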
MOR-DOR ag-2: counter-screen for HTR5A agonists: OPRM1-OPRD1 heterodimerization agonism | AID 504913 | 13% of 800 active | activation, % at 9.3 µM | shares compounds with HTR5A ag ctr | U2OS counter-screen cells, complementation luminescence, 3 h
HTR5A ag conf: HTR5A (human) agonism, confirmation | HTR5A agonist cell assay, luminescence | 17% of 800 active | shares compounds with HTR5A ag ctr | activation, % at 9.3 µM; in the data active = activation above about 17%;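 also: 0% = cells with vehicle only and 100% = full reference agonist response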
Starred values were filed as active, the others as inactive; x = not tested or not shown; ! = a repeat was not active. Sampled rows, rich in hits. Any-hit rate of the full collection: about 1.1%. Rule as the data show it, unless noted: active = activation above about 18%; inactive = the rest.

SMILES | HTR5A ag ctr | MOR-DOR inv ag | HTR5A inv ctr | MOR-DOR ag-1 | MOR-DOR ag-2 | HTR5A ag conf
O=C(CCl)N1N=C(c2ccco2)CC1c1cccs1 (stereo not given) | 0 | -1 | 8 | 0 | x | x
CCOc1ccc(S(=O)(=O)NCCC(=O)NCCOc2ccccc2)cc1 | 4 | -8 | -11 | 1 | x | x
Cc1ccc(Oc2nnc(-c3ccccc3)cc2C#N)cc1 | 18* | -25 | -26 | 6 | 6 | 4
COc1ccc(CNC(=O)[C@@H]2CC=C[C@@H]3CCN(Cc4ccc(Cl)c(Cl)c4)C(=O)[C@@H]32)cc1 | -4 | 8 | 12 | -1 | x | x
O=C(Nc1ccc(N2CCN(Cc3ccccc3F)CC2)cc1)c1ccc([N+](=O)[O-])o1 | 25* | -43 | -23 | 8 | -2 | -1
Cn1c(CCNC(=O)c2ccccc2F)nnc1SCC(=O)Nc1nncs1 | 20* | 8 | -56 | -1 | 2 | 3
Cc1cccc2cc(CNCC3CCCO3)c(Cl)nc12 (stereo not given) | 15* | 5 | -41 | -1 | 0 | -1
Cc1nc(NC(=O)COc2ccccc2)sc1C(=O)Nc1cccc(Cl)c1 | 18* | -16 | -46 | 3 | 4 | 4
CCCCCCCCCCCCCCCC[n+]1ccc(/C=N/O)cc1 | 26* | -24 | -40 | 5 | 16 | 9
O=c1[nH]c(C2CCN(S(=O)(=O)c3ccc(C(F)(F)F)cc3)CC2)nc2c1nnn2Cc1ccc(F)cc1 | 18* | -1 | -50 | 0 | 6 | 4
CCCN1C[C@H](CSC)C[C@@H]2c3cccc4[nH]cc(c34)C[C@H]21 | 90* | -12 | -323 | 2 | 38* | 0
O=C(c1ccc(Cl)c(S(=O)(=O)NCc2ccccc2)c1)N1CCN(c2ccccn2)CC1 | 21* | 2 | -45 | 0 | 1 | 14
CCOC(=O)C(C)N1N=C(/C=C/c2ccc(C)cc2)CCC1=O (stereo not given) | 21* | 8 | -54 | -2 | 1 | 4
Cc1[nH]n(-c2ccccc2)c(=O)c1C=NCCc1ccccc1 | 2 | 12 | -1 | -2 | x | x
COc1ccccc1-c1ccc(SCc2ccc(C)cc2)nn1 | -1 | -2 | 3 | 0 | x | x
C=CCc1cccc2cc(C(=O)N3CCOCC3)c(=O)oc12 | 8 | 11 | -31 | -2 | x | x
O=S(=O)(N/N=C\C=C\c1ccccc1)c1ccc(Cl)cc1 | 28* | -43 | -106 | 8 | 4 | 43*
O=C(COC(=O)c1nc(Cl)ccc1Cl)c1ccccc1Cl | -5 | 21 | -11 | -4 | x | x
Cc1cc(C)c(C(=O)Nc2ccc(Br)c(C(F)(F)F)c2)c(C)c1 | 18* | -46 | -13 | 8 | 0 | 0
CCOC(=O)c1c(C)oc2c1c(C(c1ccccc1)N1CCOCC1)c(O)c1ccccc12 (stereo not given) | 2 | -10 | -5 | 2 | x | x
CN1CCN(C(c2ccc(Cl)cc2)c2cc(Cl)c3cccnc3c2O)CC1 (stereo not given) | 4 | -59 | -9 | 11 | x | x
CC(C)Oc1ccc(C(=O)Nc2c3c(nn2C(C)(C)C)CS(=O)(=O)C3)cc1 | 2 | 17 | -2 | -3 | x | x
Cc1ccc(S(=O)(=O)NC(=NC2CCCCC2)c2ccc(Cl)cc2)cc1 | 14* | -11 | -43 | 1 | 2 | 4
COc1ccc(C(C)(C)C)cc1NC(=O)c1ccc2ncsc2c1 | 16* | -14 | -8 | 2 | 13 | 7
O=S1(=O)CCN(c2ccccc2CC(c2c[nH]c3ccccc23)c2c[nH]c3ccccc23)CC1 | 3 | 2 | -10 | -1 | x | x
SMILES | HTR5A ag ctr | MOR-DOR inv ag | HTR5A inv ctr | MOR-DOR ag-1 | MOR-DOR ag-2 | HTR5A ag conf
NC[C@H](O)c1ccc(O)c(O)c1 | 6 | -14 | -4 | 3 | x | x
Cc1ccccc1-c1cc(C(=O)Nc2sc(C)c(C)c2C(N)=O)c2ccccc2n1 | 17* | 5 | -45 | -1 | 5 | -2
O=C(Nc1ccc(S(=O)(=O)N2CCCCC2)cc1)C1CC(=O)N(c2ccc(Cl)cc2)C1 (stereo not given) | -1 | -1 | -7 | 0 | x | x
O=C1C2=C(NC(=S)NC2c2ccc(Cl)cc2)NC(c2ccc(Cl)cc2)N1c1ccc(Cl)cc1 (stereo not given) | 12 | -21 | -31 | 3 | x | x
COC(=O)C1=C(O)/C(=C\c2ccc(CNC(=O)C(=O)Nc3ccc(C)cc3)o2)N=C1C | -6 | -1 | 13 | 0 | x | x
CC1O[C@@H]2O[C@](O[C@H](C)CC[C@@H](C)O)(c3ccccc3)O[C@@H]2C[C@H]1O (stereo not given in full) | 15 | 15 | -44 | -3 | x | x
CCOc1ccc(S(=O)(=O)N2CCN(C(=O)c3ccncc3)CC2)cc1 | -2 | 7 | -4 | -1 | x | x
c1ccc(CCNC2=NCCCS2)cc1 | 20* | 13 | -54 | -2 | 2 | 0
c1ccc2c(NCCc3c[nH]c4ccccc34)c3ccccc3nc2c1 | 17* | -17 | -68 | 3 | 7 | 2
Cc1ccc(S(=O)(=O)N/N=C\C=C\c2ccccc2)cc1 | 38* | -12 | -74 | 2 | 1 | 4
Cc1cc(NC(=O)CSc2nc(-c3ccc(Cl)cc3)cs2)no1 | 20* | -31 | -53 | 6 | 2 | 6
Cc1nc(NC(=O)c2cc3ccccc3o2)ccc1Br | 22* | -5 | -52 | 1 | 4 | 0
CCOc1ccc(NC(=O)CN(C)C(=O)/C=C/c2ccco2)cc1OCC | 4 | 17 | 7 | -4 | x | x
N/C(Cc1ccc([N+](=O)[O-])cc1)=N\OC(=O)c1ccc([N+](=O)[O-])cc1 | 21* | -9 | -50 | 2 | 3 | 1
CCOc1cc(C(=O)N/N=C/c2ccoc2)cc(OCC)c1OCC | 4 | 10 | -13 | -3 | x | x
COC(=O)c1ccc(NC(=O)c2cc[n+](Cc3ccccc3)cc2)cc1 | 15* | 8 | -13 | -2 | 0 | 3
O=C(N/N=C/c1c[nH]c2ccccc12)c1cc(-c2ccccc2)n[nH]1 | -3 | -21 | 6 | 3 | x | x
O=C(O)c1ccc(-n2nc(C(F)(F)F)cc2-c2cccs2)cc1 | 2 | 23 | -7 | -5 | x | x
CC(C)C[C@H](NC(=O)[C@@H]1Cc2c([nH]c3ccccc23)C2c3ccccc3C(=O)N21)C(=O)N1CCC[C@@H]1C(=O)O (stereo not given in full) | 0 | 7 | 16 | -1 | x | x
COc1cc(/C=N/n2cnnc2)ccc1Oc1nc(Cl)ncc1F | -3 | 5 | 9 | -1 | x | x
C/C(=N\NC(=O)CNc1cccc(Cl)c1C)c1cccs1 | -2 | -2 | -12 | 0 | x | x
CC(=O)NS(=O)(=O)c1ccc(NC(=O)CC23CC4CC(CC(Br)(C4)C2)C3)cc1 | 0 | 1 | 0 | 0 | x | x
Cc1ccc(-c2nc(NC(=O)c3nn(C)cc3[N+](=O)[O-])sc2C)cc1C | 17* | -80 | 2 | 14 | 24* | 12
O=C(NCCc1ccc(F)cc1)C(=O)NCC1CCCN1S(=O)(=O)c1cccs1 (stereo not given) | 15* | -19 | -40 | 3 | 2 | 0
CCO[C@@H]1OC(C(N)=O)=C[C@H](C2CC2)[C@H]1CCCO | -3 | 16 | -5 | -3 | x | x
COc1ccccc1C(CNC(=O)c1cccc(S(=O)(=O)Nc2ccc(C)cc2)c1)N1CCCC1 (stereo not given) | 25* | 9 | -93 | -2 | 2 | 34*
